For 8 compounds, growth results are on record in PubChem BioAssay (NCI).

Holding throughout (assay): NCI-60 one-dose screen, 48 h (100 = growth as untreated, 0 = no growth, -100 = all killed)
Common to all, as to details: 10 µM unless noted

The subject of test [1] is DU-145 prostate.
The test system of test [2] is K-562 leukemia.
Test [3] deals with MALME-3M melanoma.
Test [4] relates to MDA-MB-231 breast.
The test system of test [5] is RXF 393 renal.
Test [6] has as its system SF-268 CNS.
The subject of test [7] is SF-295 CNS.
Test [8] deals with SF-539 CNS.
The test system of test [9] is UACC-257 melanoma.
The subject of test [10] is M14 melanoma.
The subject of test [11] is HCT-15 colon.
Test [12] has as its system HT29 colon.
Test [13] has as its system SNB-75 CNS.
The test system of test [14] is SNB-19 CNS.
The subject of test [15] is U251 CNS.
Test [16] has as its system PC-3 prostate.
Test [17] relates to UACC-62 melanoma.
The subject of test [18] is LOX IMVI melanoma.
In test [19] the test system is SK-MEL-28 melanoma.
Test [20] deals with SK-MEL-5 melanoma.

About 83,000 compounds went through this panel and 20% of them were active in at least one assay; those are over-represented in the sample as a whole.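 Assay: single dose, 48 h. Readout: percent growth (0 = no net growth; negative = cell death). Active: <10.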 A number with no mark means an inactive call. Activity calls are given as the source filed them.

For `C#Cc1cccc(Nc2ncnc3cc(OCCOC)c(OCCOC)cc23)c1`, the growth is 35.8% in test [1]; 51.3% in test [2]; 67.6% in test [3]; 67% in test [4]; 46.1% in test [5]; 62.9% in test [6]. For the same compound, the growth in [7] was 84.9%; in test [8], 81.1%; in [9], 85.7%; in test [10], 48.5%; in [11], 39.3%; in test [12] it was 53.2%. The growth in test [13] was 71.6%; in test [14], 79.8%; in test [15], 68.8%; in test [16] it was 73.4%; in test [17], 50.9%; in test [18] it was 47.2%. Also, the growth in test [19] is 86.8%.
Take `Cc1c(CN2CCN(C(=O)[C@H](C)O)CC2)sc2c(N3CCOCC3)nc(-c3cnc(N)nc3)nc12`: the growth in [1] is 8.38% (active); in test [2], 17.6%; in test [3] it was -52.3% (active); in [4], 7.09% (active); in [5], -40.1% (active); in test [6] it was 12.1%. Further, the growth in test [7] is -45% (active); in [8], -47.5% (active); in test [9], -34.3% (active); in test [10] it was -21.4% (active); in test [11] it was 2.93% (active); in [12] it was -13% (active). The growth in [13] was -47.4% (active); in [14], 3.17% (active); in test [15], 6.95% (active); in [16], 8.68% (active); in test [17], -62.6% (active); in test [18], 0.99% (active). Also, in test [19], the growth is -30% (active).
As for `CCn1cc(-c2ccnc3[nH]c(-c4cccc(CN(C)C)c4)cc23)c(-c2ccc(NC(=O)N(C)C)cc2)n1`, the growth in test [1] is 40.2%; in [2], 1.59% (active); in [3], 46.9%; in [4], 14%; in test [5], -24.8% (active); in [6], 33.5%. In addition, the growth in test [7] is 16.1%; in test [8], 5.58% (active); in [9], 40.8%; in test [10], 21.4%; in [11], 24.6%; in test [12], -7.89% (active). For the same compound, the growth in test [13] was -52.6% (active); in [15] it was 38.2%; in test [16], 30.6%; in test [20] it was 37.5%; in test [17], 39.9%; in test [18], -76.9% (active). Besides, the growth in test [19] was 45.2%.
With `COc1c(OCCCN2CCOCC2)ccc2c3n(c(=NC(=O)c4cnc(N)nc4)nc12)CCN3`, the growth in [1] was 21.8%; in [2], 21.8%; in test [3], -21.2% (active); in test [4], 17.1%; in test [5], -40.7% (active); in [6], 24.6%. Besides, the growth in [7] was -15.4% (active); in test [8] it was -51.5% (active); in test [9], -13.8% (active); in test [10], 10.4%; in test [11] it was 14.9%; in test [12] it was 3.56% (active). Moreover, the growth in test [13] was -19.2% (active); in test [14], 10.8%; in test [15], 10.1%; in [16], 12%; in test [20], -48.7% (active); in [18], -41.9% (active). In addition, the growth in test [19] was -7.18% (active).
In the case of `Cc1ccc(-[n+]2c3cc(N)c(C)cc3nc3cc(C)c(Nc4ccccc4)cc32)cc1`, the growth in test [1] is -79.3% (active); in [2], -22.7% (active); in [3], -58% (active); in test [4], -70% (active); in test [5], -98.7% (active); in test [6] it was -88.6% (active). Further, the growth in test [7] was -39.2% (active); in test [8], -77% (active); in [9], -48.8% (active); in [10], -93.3% (active); in [11], -69.8% (active); in test [12], -73.9% (active). Moreover, the growth in test [13] is -68.5% (active); in [14], -82.3% (active); in test [15] it was -75.1% (active); in [16] it was -29.1% (active); in [18], -100% (active); in test [19], -69.6% (active).
As for `Cc1c(N)ccc(-c2ccc(N)c(C)c2S(=O)(=O)O)c1S(=O)(=O)O`, the growth in test [1] is 111%; in test [2] it was 101%; in [3], 127%; in test [4] it was 109%; in [5], 118%; in [6], 109%. Also, the growth in [7] was 117%; in test [8] it was 126%; in test [9], 115%; in test [10], 108%; in [11], 111%; in [13], 101%. Further, the growth is 112% in [14]; 106% in test [15]; 98.4% in [16]; 110% in test [20]; 105% in [17]; 98.6% in test [18]. Further, the growth in test [19] is 115%.
As for `FC(F)c1nc2ccccc2n1-c1nc(N2CCOCC2)nc(N2CCOCC2)n1`, the growth in test [1] was 6.49% (active); in test [2], 13.1%; in test [3] it was -26.7% (active); in [4], 15.7%; in test [5] it was -44.5% (active); in test [6], 2.79% (active). Further, the growth is -44.6% (active) in test [7]; -45.3% (active) in test [8]; -27.3% (active) in [9]; 3% (active) in test [10]; 9.28% (active) in test [11]; -48% (active) in test [13]. In addition, the growth is 10.5% in [14]; 4.05% (active) in test [15]; 7.59% (active) in test [16]; -41.8% (active) in [20]; -50% (active) in test [17]; -17.9% (active) in [18]. Further, the growth in [19] was -31% (active).
As to `CC[C@H](Nc1ncnc2nc[nH]c12)c1nc2cccc(F)c2c(=O)n1-c1ccccc1`, the growth in test [1] is 62.4%; in test [2], 83.6%; in test [3], 88.9%; in [4] it was 89.1%; in test [5], 2.02% (active); in test [6], 71%. Further, the growth in test [7] is 57.9%; in [8], 102%; in test [9], 39.9%; in test [10] it was 85.3%; in test [11] it was 88.9%; in test [13], 25.8%. The growth was 71.5% in [14]; 77% in [15]; 50.9% in test [16]; 80.2% in test [20]; 39.1% in test [17]; 74.6% in [18].
